Assay results reported in PubChem BioAssay (Tox21).
“And” between values parts separate entries of the source, which are not always exact repeats. Identical values can stand only once. Results filed as inconclusive are left out. A call without a number means that no potency is given here. A structure can be active in one record and inactive in another. The source made the active and inactive calls. Unless noted, calls follow the shape of the full dose curve.

How the values were obtained:
[1] = Nuclear factor erythroid 2-related factor 2/antioxidant responsive element (Nrf2/ARE) small molecule agonists: qHTS cell viability counter screen in human keratinocytes (AID 1919968; active = well fitted curve in the direction sought with a large enough effect in the repeat runs; an effect the other way counts as inactive or inconclusive; also: nearly all actives have a fitted effect of over 55% in size)
How it was run: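 KeratinoSens cells (HaCaT keratinocytes stably carrying an ARE-luciferase reporter) were seeded at 1,500 cells/well and rested 5 h at 37 C/5% CO2. They were then exposed to compounds in DMSO for 23 h. Viability was read by CellTiter-Fluor fluorescence after 1 h.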

[2] = Nuclear factor erythroid 2-related factor 2/antioxidant responsive element (Nrf2/ARE) small molecule agonists: luciferase reporter gene qHTS assay in human keratinocytes (AID 1919969); also: nearly all actives have a fitted effect of over 35% in size
[3] = target: Gonadotropin-releasing hormone receptor (Homo sapiens) (UniProt P30968); test: Human gonadotropin-releasing hormone receptor (GnRHR) small molecule agonists, calcium flux assay in GnRHR-HEK293 cells (AID 1920063); also: nearly all actives have a fitted effect of over 35% in size
How it was run: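 HEK293 cells stably expressing human GnRHR were plated 18 h at 37 °C, loaded with calcium dye 1 h at 37 °C, then given compound in agonist mode; fluorescence (Ex/Em 480/540) read kinetically for 3 min at 1 s intervals.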

[4] = target: KiSS-1 receptor (Homo sapiens) (UniProt Q969F8); test: Human kisspeptin (KISS1R) small molecule agonists, calcium flux assay in KISS1R-HEK293 cells (AID 1920064; active = well fitted curve in the direction sought with a large enough effect in the repeat runs; an effect the other way counts as inactive or inconclusive)
How it was run: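 HEK293 cells stably expressing human KISS1R were plated 18 h at 37 °C, loaded with calcium dye for 1 h at 37 °C, then given compound by pin tool. Fluorescence (Ex/Em 480/540) was read kinetically for 3 min.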

[5] = G protein-coupled receptor (GPCR) small molecule agonists, calcium flux assay: HEK293 wild type cell line counter screen (AID 1920065)
How it was run: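 Cells were plated and cultured 18 h at 37 C/5% CO2, then loaded with calcium dye for 1 h at 37 C. Compounds in DMSO were pin-transferred in agonist mode, and fluorescence (Ex/Em 480/540) was read kinetically for 3 min at 1 s intervals.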

[6] = p53 small molecule agonists, cell-based qHTS assay with human liver microsomes (AID 1963577);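 also: p53 response element beta-lactamase reporter cells with liver microsomes plus NADPH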
How it was run: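 Reporter activation was measured by LiveBLAzer fluorescence intensity in p53RE-bla cells, which had been exposed to compounds for 16 h at 37 C alongside 0.5 mg/mL human liver microsomes and 0.5 mg/mL NADPH (final concentrations).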

[7] = p53 small molecule agonists, cell-based qHTS assay with rat liver microsomes (AID 1963578)
How it was run: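 Compound in DMSO added to p53RE-bla cells 5 h post-plating; rat microsomes/NADPH 0.5 mg/mL final; 16 h, 37 C; LiveBLAzer 2 h RT.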

[8] = p53 small molecule agonists, cell-based qHTS assay with human liver microsomes: qHTS cell viability counter screen (AID 1963579); also: nearly all actives have a fitted effect of over 45% in size
How it was run: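 HLM-supplemented (0.5 mg/mL final) and NADPH-supplemented (0.5 mg/mL final) p53RE-bla cultures, 4,000 cells per well, were dosed with compounds in DMSO for 16 h at 37 C; luminescent ATP detection (CellTiter-Glo, 30 min, room temperature) quantified surviving cells.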

[9] = p53 small molecule agonists, cell-based qHTS assay with rat liver microsomes: qHTS cell viability counter screen (AID 1963580); also: nearly all actives have a fitted effect of over 45% in size
How it was run: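 p53RE-bla HCT-116 cells were exposed 16 h at 37 C to compounds with rat liver microsomes (0.5 mg/mL) and NADPH (0.5 mg/mL). Viability was measured in the same wells as ATP content by CellTiter-Glo luminescence.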

[10] = p53 small molecule agonists, cell-based qHTS assay: qHTS cell viability counter screen (AID 1963581); also: nearly all actives have a fitted effect of over 45% in size
How it was run: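 p53RE-bla HCT-116 cells were exposed to compounds for 16 h at 37 C; after the beta-lactamase FRET read in the same wells, CellTiter-Glo was added and luminescence (intracellular ATP) read after 30 min at room temperature.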

[11] = p53 small molecule agonists, cell-based qHTS assay (AID 1963582; active = well fitted activation curve with a large enough effect in the signal ratio in the repeat runs, not every such curve was filed as active; the % refers to the signal ratio)
How it was run: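 p53RE-bla beta-lactamase reporter cells rested 5 h at 37 C/5% CO2, then received compounds in DMSO by pin transfer and were incubated 16 h at 37 C. LiveBLAzer B/G FRET substrate was loaded for 2 h at room temperature before fluorescence reading.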

[12] = cAMP Responsive Elements (CRE) small molecule agonists, cell-based qHTS assay (AID 1963590)
How it was run: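 CRE-bla HEK 293T cells in DMEM with 10% dialyzed FBS, NEAA, pyruvate and 25 mM HEPES were plated 18 h at 37 C/5% CO2, then exposed to compounds in DMSO for 3 h before LiveBLAzer B/G FRET substrate addition.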

[13] = cAMP Responsive Elements (CRE) small molecule antagonists, cell-based qHTS assay (AID 1963591; active = well fitted inhibition curve with a large enough effect in the signal ratio in the repeat runs, not every such curve was filed as active; the % refers to the signal ratio)
How it was run: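 CRE-bla HEK293T cells were plated 18 h at 37 °C/5% CO2, pinned with compound in DMSO, then stimulated with NKH477 at 0.25 uM final for 3 h. LiveBLAzer B/G FRET substrate was added and plates incubated 2 h at room temperature.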

[14] = target: Beta-2 adrenergic receptor (Homo sapiens) (UniProt P07550); test: Adrenergic beta2 receptor (ADRB2) small molecule antagonists, cell-based qHTS assay (AID 1963592); also: series mostly up to about 92 µM; nearly all actives have a fitted effect of over 50% in size
How it was run: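 Cells (CHO, stable ADRB2 overexpression) incubated 18-20hr at 37C; compounds added from DMSO; agonist mix (1nM isoproterenol, 100uM IBMX, 25uM Ro-20-1724) added; 0.5hr RT; d2-cAMP and anti-cAMP-cryptate added; 1hr RT; 665/615 nm read.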

[15] = target: D(2) dopamine receptor (Homo sapiens) (UniProt P14416); test: Dopamine D2 receptor (DRD2) small molecule agonists, cell-based qHTS assay (AID 1963594); also: nearly all actives have a fitted effect of over 35% in size
How it was run: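 HEK293 cells stably expressing human DRD2, pre-treated with PDE inhibitor Ro20-1724 (0.1 mM final) and compound 10 min at room temperature, then stimulated with NKH477 (200nM […]) for 30 min. cAMP read by HTRF (665/620 nm).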

[16] = target: D(2) dopamine receptor (Homo sapiens) (UniProt P14416); test: Dopamine D2 receptor (DRD2) small molecule antagonists, cell-based qHTS assay (AID 1963595; active = well fitted inhibition curve with a large enough effect in the signal ratio in the repeat runs, with a control signal flat; the % refers to the signal ratio; also: potency is read from the fitted curve at half-maximal effect)
How it was run: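 Human DRD2 antagonist qHTS measuring cAMP by HTRF. The cells are exposed to compound for 10 min, then to NKH477 (200 nM) and quinpirole (12 nM) for 30 min at RT, with Ro20-1724 (0.1 mM) present throughout.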

[17] = target: Beta-2 adrenergic receptor (Homo sapiens) (UniProt P07550); test: Adrenergic beta2 receptor (ADRB2) small molecule agonists, cell-based qHTS assay (AID 1963593);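 also: CHO cells stably overexpressing human ADRB2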
How it was run: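 CHO cells stably over-expressing ADRB2 were plated overnight at 37C, then dosed with compounds plus a stimulation mix containing 100uM IBMX and 25uM Ro-20-1724 for 0.5hr at room temperature. cAMP was measured by HTRF competition, 1hr.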

[18] = target: Muscarinic acetylcholine receptor M1 (Homo sapiens) (UniProt P11229); test: Cholinergic receptor muscarinic 1 (CHRM1) small molecule agonists, cell-based qHTS assay (AID 1963589); also: nearly all actives have a fitted effect of over 35% in size
How it was run: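 CHO cells stably expressing human CHRM1, seeded 18 h at 37 C/5% CO2, dye-loaded 1 h at 37 C, then given compound in agonist mode; intracellular calcium fluorescence read kinetically at 1 s intervals. Fifteen concentrations, three independent runs.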

Muscarinic acetylcholine receptor M1 (Homo sapiens), sequence (P11229 whole entry, looked up): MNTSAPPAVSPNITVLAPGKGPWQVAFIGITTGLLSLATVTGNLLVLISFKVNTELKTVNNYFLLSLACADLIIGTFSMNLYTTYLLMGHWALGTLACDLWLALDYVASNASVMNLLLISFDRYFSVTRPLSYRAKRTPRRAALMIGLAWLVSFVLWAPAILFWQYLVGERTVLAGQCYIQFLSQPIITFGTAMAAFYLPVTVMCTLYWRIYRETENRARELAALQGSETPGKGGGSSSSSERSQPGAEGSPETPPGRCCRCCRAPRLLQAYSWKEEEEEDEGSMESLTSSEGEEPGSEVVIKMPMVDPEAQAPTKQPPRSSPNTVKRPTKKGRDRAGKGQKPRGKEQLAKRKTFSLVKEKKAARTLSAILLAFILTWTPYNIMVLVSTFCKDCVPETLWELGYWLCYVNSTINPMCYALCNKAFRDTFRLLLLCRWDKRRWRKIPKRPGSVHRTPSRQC
KiSS-1 receptor (Homo sapiens), sequence (Q969F8 whole entry, looked up): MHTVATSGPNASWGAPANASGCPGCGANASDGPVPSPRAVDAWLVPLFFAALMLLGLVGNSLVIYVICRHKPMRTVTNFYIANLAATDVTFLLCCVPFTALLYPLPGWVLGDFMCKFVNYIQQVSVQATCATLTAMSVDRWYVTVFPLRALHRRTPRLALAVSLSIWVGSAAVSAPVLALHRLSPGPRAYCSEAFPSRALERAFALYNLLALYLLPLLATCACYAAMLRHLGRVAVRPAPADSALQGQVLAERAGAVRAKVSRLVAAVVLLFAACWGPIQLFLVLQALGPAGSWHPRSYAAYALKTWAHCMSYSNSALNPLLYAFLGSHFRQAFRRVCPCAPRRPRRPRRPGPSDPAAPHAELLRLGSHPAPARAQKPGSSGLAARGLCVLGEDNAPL
D(2) dopamine receptor (Homo sapiens), sequence (P14416 whole entry, looked up): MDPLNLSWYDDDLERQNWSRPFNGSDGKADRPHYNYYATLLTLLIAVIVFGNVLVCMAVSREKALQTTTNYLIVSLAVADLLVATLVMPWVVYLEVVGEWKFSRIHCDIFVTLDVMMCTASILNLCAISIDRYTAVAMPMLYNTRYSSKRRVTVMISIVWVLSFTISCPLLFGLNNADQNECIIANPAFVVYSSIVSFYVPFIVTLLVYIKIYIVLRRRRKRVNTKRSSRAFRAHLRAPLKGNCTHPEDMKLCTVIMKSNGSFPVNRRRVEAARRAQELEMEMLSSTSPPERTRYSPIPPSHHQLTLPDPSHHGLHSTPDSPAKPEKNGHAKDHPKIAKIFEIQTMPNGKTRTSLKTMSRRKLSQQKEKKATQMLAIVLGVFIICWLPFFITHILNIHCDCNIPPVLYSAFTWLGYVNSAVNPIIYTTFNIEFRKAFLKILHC
Beta-2 adrenergic receptor (Homo sapiens), sequence (P07550 whole entry, looked up): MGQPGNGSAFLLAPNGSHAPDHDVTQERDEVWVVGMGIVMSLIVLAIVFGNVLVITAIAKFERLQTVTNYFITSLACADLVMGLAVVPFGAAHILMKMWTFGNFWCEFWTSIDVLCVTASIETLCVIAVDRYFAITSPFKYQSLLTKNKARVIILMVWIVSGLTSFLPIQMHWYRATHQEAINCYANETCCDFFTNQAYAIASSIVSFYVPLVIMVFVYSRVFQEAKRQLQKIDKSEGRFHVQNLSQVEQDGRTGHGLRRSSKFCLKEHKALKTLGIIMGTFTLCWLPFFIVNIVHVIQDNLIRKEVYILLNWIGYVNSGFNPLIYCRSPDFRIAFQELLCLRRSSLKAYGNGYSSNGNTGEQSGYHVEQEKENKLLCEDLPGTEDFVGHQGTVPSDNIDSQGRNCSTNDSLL
Gonadotropin-releasing hormone receptor (Homo sapiens), sequence (P30968 whole entry, looked up): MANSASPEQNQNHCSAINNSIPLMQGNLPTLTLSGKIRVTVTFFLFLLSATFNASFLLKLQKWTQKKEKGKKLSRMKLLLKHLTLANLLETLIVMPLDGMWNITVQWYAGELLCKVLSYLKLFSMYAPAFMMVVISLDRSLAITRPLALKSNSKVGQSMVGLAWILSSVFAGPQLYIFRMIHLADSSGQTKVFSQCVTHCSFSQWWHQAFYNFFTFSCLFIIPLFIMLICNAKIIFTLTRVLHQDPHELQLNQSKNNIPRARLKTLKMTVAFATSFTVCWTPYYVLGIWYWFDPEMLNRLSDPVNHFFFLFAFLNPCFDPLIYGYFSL

Compound | Potency [1] | Potency [2] | Potency [3] | Potency [4] | Potency [5] | Potency [6] | Potency [7] | Potency [8] | Potency [9] | Potency [10] | Potency [11] | Potency [12] | Potency [13] | Potency [14] | Potency [15] | Potency [16] | Potency [17] | Potency [18]
CCC1(c2ccccc2)C(=O)NCNC1=O | inactive | inactive | inactive | inactive | inactive | inactive | inactive | inactive | inactive | inactive | inactive | inactive | inactive | inactive | inactive | inactive | – | –
CN(N=O)C(=O)N[C@@H]1[C@@H](O)[C@H](O)[C@@H](CO)O[C@@H]1O | inactive | inactive | inactive | inactive | inactive | inactive | inactive | inactive | inactive | inactive | inactive | inactive | inactive | inactive | inactive | inactive | inactive | –
CC(C)=CCC/C(C)=C\CO | inactive | inactive | inactive | inactive | inactive | inactive | inactive | inactive | inactive | inactive | inactive | inactive | inactive | inactive | inactive | inactive | inactive | –
CC(=O)Oc1ccccc1C(=O)O | inactive | inactive | inactive | inactive | inactive | inactive | inactive | inactive | inactive | inactive | inactive | inactive | inactive | inactive | inactive | – | inactive | –
CC(O)CO (configuration not stated) | inactive | inactive | inactive | inactive | inactive | inactive | inactive | inactive | inactive | inactive | inactive | inactive | inactive | – | inactive | inactive | inactive | –
CS(=O)(=O)c1ccc([C@@H](O)[C@@H](CO)NC(=O)C(Cl)Cl)cc1 | inactive | inactive | inactive | inactive | inactive | inactive | inactive | inactive | inactive | inactive | inactive | inactive | inactive | inactive | inactive | inactive | – | –
N[C@@H](Cc1cc(I)c(Oc2ccc(O)c(I)c2)c(I)c1)C(=O)O | inactive | inactive | inactive | inactive | inactive | inactive | inactive | inactive | inactive | inactive | inactive | inactive | inactive | inactive | inactive | inactive | – | –
CC1(C)[C@@H](O[C@H]2O[C@H](C(=O)O)[C@@H](O)[C@H](O)[C@H]2O[C@@H]2O[C@H](C(=O)O)[C@@H](O)[C@H](O)[C@H]2O)CC[C@]2(C)[C@H]3C(=O)C=C4[C@@H]5C[C@@](C)(C(=O)O)CC[C@]5(C)CC[C@@]4(C)[C@]3(C)CC[C@@H]12 | inactive | inactive | inactive | inactive | inactive | inactive | inactive | inactive | inactive | inactive | inactive | inactive | inactive | inactive | inactive | inactive | – | –
Cc1cc(C)nc(NS(=O)(=O)c2ccc(N)cc2)n1 | inactive | inactive | inactive | inactive | inactive | inactive | inactive | inactive | inactive | inactive | inactive | inactive | inactive | inactive | – | inactive | inactive | –
COCCc1ccc(OCC(O)CNC(C)C)cc1 (configuration not stated) | inactive | inactive | inactive | inactive | inactive | inactive | inactive | inactive | inactive | inactive | inactive | inactive | – | – | – | – | – | –
Cc1nnc(NS(=O)(=O)c2ccc(N)cc2)s1 | inactive | inactive | inactive | inactive | inactive | inactive | inactive | inactive | inactive | inactive | inactive | inactive | inactive | inactive | inactive | – | inactive | –
O=C(OCCOCCOC(=O)c1ccccc1)c1ccccc1 | inactive | inactive | inactive | inactive | inactive | inactive | inactive | inactive | inactive | inactive | inactive | inactive | inactive | inactive | inactive | – | – | inactive
CC(=O)Nc1cccc(O)c1 | inactive | inactive | inactive | inactive | inactive | inactive | inactive | inactive | inactive | inactive | inactive | inactive | inactive | inactive | inactive | inactive | inactive | –
CCc1cccc2c3c([nH]c12)C(CC)(CC(=O)O)OCC3 (configuration not stated) | inactive | inactive | inactive | inactive | inactive | inactive | inactive | inactive | inactive | inactive | inactive | inactive | inactive | inactive | inactive | inactive and 23.7 µM (active) | inactive | –
CCCCCCCCCCCCS | inactive | inactive | inactive | inactive | inactive | inactive | inactive | inactive | inactive | inactive | inactive | inactive | inactive | inactive | inactive | inactive | inactive | inactive
